From PubChem BioAssay (Tox21) come the findings set out here.

Values joined by “and” are separate entries in the source; they are usually repeats but may differ in a detail not shown here. Equal entries are not always repeated. Results filed as inconclusive are left out. The source holds several records for some structures; these can differ, active in one and inactive in another. Active and inactive are the calls of the source. Unless noted, calls follow the shape of the dose curve; as a rule, active = well fitted curve in the direction sought with a large enough effect in the repeat runs; inconclusive = weak or mixed curves; inactive = no such curve, though single readings can be large; an effect the other way counts as inactive or inconclusive.

Assay [1] in a line: qHTS assay to identify small molecule agonists of the androgen receptor (AR) signaling pathway in the presence of an antagonist - cell viability counter screen (AID 1259379). Also: nearly all actives have a fitted effect of over 25% in size. Also: potency is read from the fitted curve at half-maximal effect. Summed up: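 Each compound was tested at 15 concentrations on MDA-kb2 cells in the presence of 3.0uM nilutamide. Viability was measured by CellTiter-Fluor fluorescence after a 16 hr incubation at 37C in a CO2-free atmosphere.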

Assay [2] can be described thus: qHTS assay to identify small molecule agonists of the estrogen receptor beta (ER-beta) signaling pathway - cell viability counter screen (AID 1259380). Also: nearly all actives have a fitted effect of over 30% in size. Also: potency is read from the fitted curve at half-maximal effect. Summed up: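 Compounds dissolved in DMSO were pin-transferred onto ER-beta-UAS-bla HEK293T cells that had settled 6 hr, and exposure ran 16 hr at 37C. Following the reporter read, CellTiter-Glo luminescence after 30 min at room temperature indicated cytotoxicity.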
Background: Quantitative high-throughput screening tests each substance at several concentrations.

The nature of assay [3]: qHTS assay to identify small molecule antagonists of the estrogen receptor beta (ER-beta) signaling pathway - cell viability counter screen (AID 1259382). Also: nearly all actives have a fitted effect of over 55% in size. Also: potency is read from the fitted curve at half-maximal effect. Summed up: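 CellTiter-Glo ATP luminescence measured after the LiveBLAzer read in the same wells; ER-beta-UAS-bla HEK293T cells, 16 hr compound treatment with 1nM 17-beta-estradiol agonist at 37C, 5% CO2.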
A short description of assay [4]: qHTS assay to identify small molecule agonists or antagonists of the thyroid stimulating hormone receptor (TSHR) signaling pathway - wild type cell line counter screen (AID 1259384; calls by dose curve). Summed up:
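Wild-type HEK293 cells were plated 18 h at 37 C/5% CO2, pin-dosed with compound plus Ro20-1724 medium, held 30 min at room temperature, then given cAMP-d2 and anti-cAMP-cryptate; fluorescence was read after 1 h. Fifteen concentrations, triplicate.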

Assay [5] in a line: qHTS assay to identify small molecule agonists of the estrogen receptor alpha (ER-alpha) signaling pathway in the presence of an antagonist - cell viability counter screen (AID 1259386).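 Also: cells exposed to compounds for 22 h at 37 °C before the viability read; nearly all actives have a fitted effect of over 30% in size.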 Also: potency is read from the fitted curve at half-maximal effect. Summed up: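 Using estrogen-depleted VM7Luc4E2 cells, the 15-concentration compound series was applied together with 10.0nM ICI-182,780 and incubated 22hr at 37C/5% CO2. Cell viability was then scored by CellTiter-Fluor.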

In assay [6] the target is Progesterone receptor (Homo sapiens) (UniProt P06401). Kind of assay: qHTS assay to identify small molecule agonists of the progesterone receptor (PR) signaling pathway (AID 1346784; calls by dose curve; also: nearly all actives have a fitted effect of over 30% in size). Summed up: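 Fluorescence from LiveBLAzer B/G FRET substrate cleavage (2 hr, RT) reported PR activation in PR-UAS-bla HEK 293T cells treated 16 hr at 37C/5% CO2 with compounds; medium contained 2% charcoal-stripped FBS.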

The target is the same in assay [7]. Kind of assay: qHTS assay to identify small molecule antagonists of the progesterone receptor (PR) signaling pathway (AID 1346795; active = well fitted inhibition curve with a large enough effect in the signal ratio in the repeat runs, not every such curve was filed as active; the % refers to the signal ratio; also: potency is read from the fitted curve at half-maximal effect). In outline:
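Fluorescence intensity measured 2 hr after adding beta-lactamase FRET substrate to PR-UAS-bla HEK293T cells that had been co-treated 16 hr with compound and 1 nM R5020 (final concentration) in 2% charcoal-stripped FBS.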

Assay [8] can be described thus: qHTS assay to identify small molecule antagonists of the progesterone receptor (PR) signaling pathway - cell viability counter screen (AID 1346798). Also: nearly all actives have a fitted effect of over 50% in size. Also: potency is read from the fitted curve at half-maximal effect. Summed up: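 CellTiter-Glo luminescence; PR-UAS-bla HEK293T, 3,000 cells/well; compound + R5020, 16 hr, 37C/5% CO2; 30 min RT before read.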
The nature of assay [9]: qHTS assay to identify small molecule agonists of the progesterone receptor (PR) signaling pathway - cell viability counter screen (AID 1346799; calls by dose curve; also: nearly all actives have a fitted effect of over 45% in size; also: potency is read from the fitted curve at half-maximal effect). Summed up: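 In parallel with the beta-lactamase readout, cytotoxicity toward PR-UAS-bla HEK293T cells was measured by CellTiter-Glo luminescence following 16 hr compound incubation in 2% charcoal-stripped FBS medium.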
A short description of assay [10]: qHTS assay to identify small molecule antagonists of the TGF-beta/Smad signaling pathway - cell viability counter screen (AID 1346824). Also: nearly all actives have a fitted effect of over 50% in size. In outline: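 SBE-bla HEK 293T cells were plated overnight at 37 C, then given compounds in DMSO plus TGF-beta1 (added as 0.25 ng/mL solution) for 5 hr. After the bla read, CellTiter-Glo was added to the same wells and luminescence read after 30 min at room temperature.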

Assay [11] in a line: qHTS assay to identify small molecule agonists of the TGF-beta/Smad signaling pathway - cell viability counter screen (AID 1346829). Also: nearly all actives have a fitted effect of over 45% in size. Also: potency is read from the fitted curve at half-maximal effect. In outline: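 Here the cytotoxicity of library compounds is measured in SBE-bla HEK 293T cells treated for 5 hr, using CellTiter-Glo added to wells already read for the beta-lactamase reporter.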
A short description of assay [12]: qHTS assay to identify small molecule agonists of the TGF-beta/Smad signaling pathway (AID 1346859; active = well fitted activation curve with a large enough effect in the signal ratio in the repeat runs, not every such curve was filed as active; the % refers to the signal ratio; also: series mostly up to about 77 µM). Summed up:
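After overnight seeding, SBE-bla HEK 293T cells are dosed with compounds in DMSO and kept 5 hr at 37 C, 5% CO2. LiveBLAzer-type FRET substrate is then applied for 2 hr at room temperature.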

The nature of assay [13]: Human pregnane X receptor (PXR) small molecule agonists, qHTS cell viability counter screen (AID 1346977). Also: nearly all actives have a fitted effect of over 50% in size. Also: potency is read from the fitted curve at half-maximal effect. In outline: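 Viability counter screen: CellTiter-Fluor signal in PXR-Luc HepG2 cells, 24hr compound exposure, 37C, 5% CO2.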
Assay [14] can be described thus: Caspase-3/7 induction in HepG2 cells by small molecules, qHTS assay (AID 1346978). Also: nearly all actives have a fitted effect of over 15% in size. Also: potency is read from the fitted curve at half-maximal effect. Summed up: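 Wild-type HepG2 cells (2,000/well) were settled 5 h at 37 C, 5% CO2, then exposed to compounds in DMSO for 17 h. Caspase-3/7 activity was read by luminescence 30 min after adding Caspase-Glo 3/7 reagent at room temperature.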
Assay [15] deals with Thyrotropin receptor (Homo sapiens) (UniProt P16473). Kind of assay: qHTS assay to identify small molecule antagonists of the thyroid stimulating hormone receptor (TSHR) signaling pathway (AID 1259385; calls by dose curve; also: nearly all actives have a fitted effect of over 20% in size; also: potency is read from the fitted curve at half-maximal effect). Summed up:
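TSHR-HEK293 cells were plated and held 18 h at 37C/5% CO2, then given compound plus Ro20-1724 and stimulated with TSH at 1.5 ng/mL final. After 30 min at room temperature, cAMP was detected with cAMP-d2/anti-cAMP-cryptate (1 h) by fluorescence.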

Assay [16] concerns the target Thyrotropin-releasing hormone receptor (Homo sapiens) (UniProt P34981). Kind of assay: qHTS assay to identify small molecule antagonists of the thyrotropin-releasing hormone receptor (TRHR) signaling pathway (AID 1346877; active = well fitted inhibition curve with a large enough effect in the repeat runs, not every such curve was filed as active; also: potency is read from the fitted curve at half-maximal effect). Summed up:
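Calcium signal in dye-loaded TRHR/HEK293 cells; compounds added 5 min before TRH (1 nM final); fluorescence monitored 3 min at 1 s steps.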

Assay [17] shares this target. Kind of assay: qHTS assay to identify small molecule agonists of the thyrotropin-releasing hormone receptor (TRHR) signaling pathway (AID 1346891; calls by dose curve; also: potency is read from the fitted curve at half-maximal effect;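 as to activation: HEK293 cells expressing TRHR with calcium dye readout; series mostly up to about 58 µM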). In outline: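 Compounds were tested as agonists at 15 concentrations, in triplicate, on TRHR-Hek293 cells; calcium-sensitive dye fluorescence was recorded for 3 min following addition.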

Progesterone receptor (Homo sapiens), sequence (P06401 whole entry, looked up): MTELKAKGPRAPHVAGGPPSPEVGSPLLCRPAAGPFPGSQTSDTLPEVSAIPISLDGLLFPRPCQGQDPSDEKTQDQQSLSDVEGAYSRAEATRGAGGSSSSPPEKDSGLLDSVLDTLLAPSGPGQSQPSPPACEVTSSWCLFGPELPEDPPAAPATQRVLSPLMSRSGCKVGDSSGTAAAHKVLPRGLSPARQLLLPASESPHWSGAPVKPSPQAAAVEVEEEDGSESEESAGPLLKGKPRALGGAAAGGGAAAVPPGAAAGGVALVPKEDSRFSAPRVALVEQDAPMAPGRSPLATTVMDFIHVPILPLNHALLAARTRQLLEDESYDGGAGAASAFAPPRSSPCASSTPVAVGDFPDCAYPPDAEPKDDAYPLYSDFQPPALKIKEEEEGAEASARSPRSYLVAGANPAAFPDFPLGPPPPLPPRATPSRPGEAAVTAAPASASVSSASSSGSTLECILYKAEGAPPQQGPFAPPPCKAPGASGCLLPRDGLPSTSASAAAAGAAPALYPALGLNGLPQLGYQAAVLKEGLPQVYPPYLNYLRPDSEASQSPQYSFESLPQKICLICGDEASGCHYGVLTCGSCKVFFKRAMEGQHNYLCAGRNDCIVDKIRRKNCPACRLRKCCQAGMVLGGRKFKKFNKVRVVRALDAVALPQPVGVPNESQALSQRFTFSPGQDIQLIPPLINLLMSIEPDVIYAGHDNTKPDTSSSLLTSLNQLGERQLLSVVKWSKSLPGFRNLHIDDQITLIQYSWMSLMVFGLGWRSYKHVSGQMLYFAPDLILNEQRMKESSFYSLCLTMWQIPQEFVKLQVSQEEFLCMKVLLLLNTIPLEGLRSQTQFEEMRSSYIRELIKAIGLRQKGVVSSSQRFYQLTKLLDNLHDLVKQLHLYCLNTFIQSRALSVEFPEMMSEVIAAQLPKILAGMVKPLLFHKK
Thyrotropin-releasing hormone receptor (Homo sapiens), sequence (P34981 whole entry, looked up): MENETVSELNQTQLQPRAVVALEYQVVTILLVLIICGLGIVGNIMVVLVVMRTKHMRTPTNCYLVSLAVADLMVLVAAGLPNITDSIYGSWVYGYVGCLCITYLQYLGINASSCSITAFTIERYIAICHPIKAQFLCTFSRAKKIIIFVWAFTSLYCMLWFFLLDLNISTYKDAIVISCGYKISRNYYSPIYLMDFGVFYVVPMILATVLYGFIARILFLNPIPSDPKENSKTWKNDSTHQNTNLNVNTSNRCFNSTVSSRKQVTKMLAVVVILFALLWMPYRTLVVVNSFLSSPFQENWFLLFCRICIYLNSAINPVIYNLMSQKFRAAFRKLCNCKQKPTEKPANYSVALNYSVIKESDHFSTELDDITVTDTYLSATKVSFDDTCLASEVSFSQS
Thyrotropin receptor (Homo sapiens), sequence (P16473 whole entry, looked up): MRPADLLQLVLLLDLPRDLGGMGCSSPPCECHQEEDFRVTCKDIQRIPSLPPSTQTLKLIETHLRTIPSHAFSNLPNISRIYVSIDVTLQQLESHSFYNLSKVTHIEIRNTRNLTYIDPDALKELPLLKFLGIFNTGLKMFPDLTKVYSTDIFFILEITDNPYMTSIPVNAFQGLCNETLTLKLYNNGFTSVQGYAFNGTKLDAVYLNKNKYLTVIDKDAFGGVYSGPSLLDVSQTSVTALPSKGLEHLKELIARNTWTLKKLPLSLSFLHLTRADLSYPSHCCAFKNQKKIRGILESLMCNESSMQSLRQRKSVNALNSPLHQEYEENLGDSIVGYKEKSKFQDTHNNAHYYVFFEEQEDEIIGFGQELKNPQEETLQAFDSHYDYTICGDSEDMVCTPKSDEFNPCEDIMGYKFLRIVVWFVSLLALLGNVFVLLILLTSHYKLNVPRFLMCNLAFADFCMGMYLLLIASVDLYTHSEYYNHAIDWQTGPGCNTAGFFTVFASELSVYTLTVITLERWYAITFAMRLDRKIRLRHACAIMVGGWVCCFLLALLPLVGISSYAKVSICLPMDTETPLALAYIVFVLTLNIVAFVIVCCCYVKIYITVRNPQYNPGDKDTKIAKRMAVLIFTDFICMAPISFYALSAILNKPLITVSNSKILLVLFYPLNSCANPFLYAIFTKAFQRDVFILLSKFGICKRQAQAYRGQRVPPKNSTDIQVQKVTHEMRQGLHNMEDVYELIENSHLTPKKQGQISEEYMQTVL

Take `CCOP(=S)(OCC)OC(Cl)C(Cl)(Cl)Cl` (centres undefined): the Potency result in assay [1], in [2], in assay [3], in [5], in assay [6] and in assay [7] was “inactive” each time. Further, the Potency entry in assay [8], in [9], in [10], in assay [11], in assay [13] and in [14] was “inactive” each time. Besides, the result in [4] and in assay [12] was inactive.

Consider `CN(C)C(=S)S`, for which the Potency result in assay [1], in assay [5], in assay [10] and in [11] was “inactive” in each case. Moreover, the Potency was 5.56 µM (active) and 1.21 µM (active) and 12.2 µM (active) in [2]; 12.4 µM (active) in assay [3]; 15.7 µM (active) and 17.2 µM (active) in assay [8]; “inactive and 13.7 µM (active)” in assay [9]; 15.8 µM (active) and 12.1 µM (active) and 15.4 µM (active) in [13]; 19.7 µM (active) and 17.2 µM (active) in [14]. The molecule was called inactive in assay [12].

Consider `CCN`, for which the Potency result in assay [1], in [2], in assay [3], in [15], in assay [5] and in [6] was “inactive” throughout. Besides, the Potency entry in assay [7], in assay [8], in assay [9], in assay [10], in assay [11] and in assay [16] was “inactive” throughout. For the same molecule, the Potency result in [17], in [13] and in assay [14] was “inactive” each time. Moreover, the call in assay [4] and in assay [12] was inactive.

With `O=C(CBr)c1ccc(O)cc1`, the Potency entry in assay [1], in assay [2], in assay [3], in assay [15], in [5] and in assay [10] was “inactive” in each case. Besides, the Potency result in assay [11], in [16], in [17], in [13] and in [14] was “inactive” throughout. The molecule was called inactive in assay [4] and in [12].

For the molecule `CCCCCCCCCCCCCCCC[N+](C)(C)C`, the Potency is 29.5 µM (active) and 48.6 µM (active) and 26.6 µM (active) in assay [1]; 9.34 µM (active) and 24.3 µM (active) and 11.9 µM (active) in assay [2]; 23.5 µM (active) and 54.5 µM (active) and 23.7 µM (active) in assay [3]; 29.8 µM (active) in assay [8]; “inactive and 54.9 µM (active)” in assay [11]; “inactive and 30.1 µM (active)” in assay [16]. For the same molecule, the Potency result in assay [17] is “inactive and 27.5 µM (active)”; in [13] it was 61.1 µM (active). Besides, the molecule was called inactive in assay [4] and in [12]. For the same molecule, the Potency entry in assay [15], in [5], in assay [6] and in assay [14] was “inactive” throughout.

On to `Clc1ccc(COC(Cn2ccnc2)c2ccc(Cl)cc2Cl)cc1` (centres undefined), for which the Potency in assay [1] is 50.8 µM (active) and 60.9 µM (active) and inactive; in [2], 57 µM (active) and 30.5 µM (active) and 11.9 µM (active); in assay [3], 50.8 µM (active) and 27.2 µM (active) and 26.6 µM (active); in [15] it was 57 µM (active) and 68.3 µM (active); in [5], 50.8 µM (active) and 68.3 µM (active) and inactive; in assay [7], 5.31 µM (active). Besides, the Potency was 18 µM (active) and 27.2 µM (active) and 6.68 µM (active) in [8]; 45.3 µM (active) and 15.3 µM (active) and 5.96 µM (active) in [9]; 40.7 µM (active) in [11]; 45.3 µM (active) and 48.4 µM (active) and 26.6 µM (active) in assay [13]. In addition, the Potency result in [6], in assay [10] and in assay [14] was “inactive” each time. For the same molecule, the molecule was classed as inactive in assay [12].

Turning to `CC(C)CC(C)(c1ccc(O)cc1)c1ccc(O)cc1`, the Potency entry in assay [1], in assay [15], in assay [5], in assay [10], in assay [11] and in [17] was “inactive” throughout. Besides, the Potency is 68.7 µM (active) and 61.1 µM (active) in assay [2]; 54.6 µM (active) and 68.6 µM (active) in assay [3]; 6.11 µM (active) in assay [7]; 50.1 µM (active) in [13]. For the same molecule, the result in [4] and in assay [12] was inactive.

For `Oc1ccc2ccc3cccc4ccc1c2c34`, the Potency entry in assay [1], in [3], in assay [15], in [5], in assay [6] and in assay [8] was “inactive” throughout. For the same molecule, the Potency result in assay [9], in assay [10], in [16], in [17], in assay [13] and in [14] was “inactive” throughout. For the same molecule, the Potency in assay [2] is 12.2 µM (active). Further, the outcome in assay [4] was inactive.
